Data from PubChem BioAssay (NCI).
About 83,000 compounds went through this panel and 20% of them were active in at least one assay; those are over-represented in the sample as a whole.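 Values shown are percent growth following 48 h exposure of cells in 96-well plates to a single concentration of compound; below 10 was considered active.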 Calls of active or inactive are those of the source.

Columns and labels:
Test in all cases: NCI-60 one-dose screen, 48 h (100 = growth as untreated, 0 = no growth, -100 = all killed)
Settings in all cases: 10 µM unless noted
[1] = test system: RPMI-8226 leukemia
[2] = test system: OVCAR-5 ovarian
[3] = test system: OVCAR-4 ovarian
[4] = test system: IGROV1 ovarian
[5] = test system: OVCAR-3 ovarian
[6] = test system: HS 578T breast
[7] = test system: NCI/ADR-RES ovarian
[8] = test system: T-47D breast
[9] = test system: SK-OV-3 ovarian
[10] = test system: OVCAR-8 ovarian

Measured: growth

COc1ccccc1C1=C(Br)C(=O)c2nc(C)ccc2C1=O
inactive: [1] 104% | [2] 110% | [3] 97.8% | [4] 97.3% | [5] 81% | [6] 104% | [7] 107% | [8] 69.6%

Cn1c(C(=O)c2cccc3ccccc23)nc2ccccc21
inactive: [1] 17.6% | [2] 49% | [3] 19.9% | [9] 22% | [5] 29.6% | [6] 45.7% | [8] 17%
active: [4] -6.8% | [7] 4.01%

C=C[C@@H]1CCC/C=C/[C@@H]2C[C@H](O)C[C@H]2[C@H](O)/C=C/C(=O)O1
active: [5] -30.8% | [7] 1.8% | [8] -40.9%
inactive: [1] 23.6% | [10] 21.4% | [3] 23.8% | [9] 20.5% | [4] 11.8% | [6] 31.3%

O=C(CCc1nnc2sc(-c3ccc(Cl)cc3Cl)nn12)c1nc2ncccc2[nH]1
inactive: [9] 36.1%
active: [1] -2.08% | [2] -49.3% | [3] -37.7% | [4] -14.8% | [5] -68.7% | [6] 0.818% | [7] -3.89% | [8] -26.3%

CC(C)[C@H](NC(=O)Cn1cc(C(=O)O)nn1)C(=O)O
inactive: [1] 105% | [10] 98.1% | [3] 104% | [9] 106% | [4] 111% | [6] 112% | [7] 106% | [8] 106%

Oc1ccc(-c2nc(-c3ccc4oc5ccc(-c6[nH]c(-c7ccc(O)cc7)nc6-c6ccccc6)cc5c4c3)c(-c3ccccc3)[nH]2)cc1
inactive: [1] 19.8% | [2] 74.3% | [3] 52.9% | [9] 87% | [4] 34.1% | [5] 43.6% | [6] 66.8% | [7] 72.3% | [8] 46.8%

CCCCCCC(O)(c1ccc(F)cc1)C(CN1CCOCC1)c1ccccc1 (stereo not given)
active: [5] 2.28%
inactive: [1] 16.9% | [2] 69.8% | [3] 31.7% | [9] 76.7% | [4] 44% | [6] 51.6% | [7] 17.2% | [8] 14.3%

O=C(NC1CCN(Cc2ccccc2)CC1)c1cc2nc(-c3ccc(Cl)s3)cc(C(F)(F)F)n2n1
active: [1] -18.4%
inactive: [2] 93.2% | [3] 66.4% | [9] 92.6% | [5] 89.9% | [6] 87.3% | [7] 94.4% | [8] 97.1%

O=c1oc2ccc(I)cc2c(=O)n1-c1ccc(F)cc1F
inactive: [2] 40% | [3] 12.7% | [4] 20.2%
active: [1] 1.49% | [9] -19.4% | [7] 5.71% | [8] -13.5%

O=C(Nc1ccc(Cl)cc1F)c1cc(F)ccc1O
inactive: [2] 27.8% | [3] 11.2% | [4] 17.5%
active: [1] -23% | [9] -4.5% | [5] 9.51% | [6] 1.1% | [7] 7.19% | [8] -8.15%

O=C(CN1C(=O)/C(=C\c2ccc(Cl)cc2)SC1=S)Nc1ncc(Cc2ccc(Cl)cc2)s1
inactive: [1] 102% | [2] 104% | [3] 105% | [9] 104% | [4] 103% | [6] 98.9% | [7] 104% | [8] 105%

Oc1c(C(Nc2ccccn2)c2cccc(Oc3ccccc3)c2)ccc2cccnc12 (stereo not given)
active: [1] -50.6% | [2] -84.1% | [3] -96.7% | [9] -90.1% | [4] -91.7% | [5] -96.6% | [6] -47.6% | [7] -81.1% | [8] -71%

CCN(CC)CCCNc1ccnc2cc3ccccc3cc12
inactive: [1] 74.2% | [2] 84.7% | [3] 77.4% | [9] 72.4% | [4] 81.2% | [5] 74.5% | [6] 68.4% | [7] 71.1% | [8] 66%

COc1ccc(/C=C2\N=C(c3ccccc3)N(c3ccc(-c4nc5ccc(C)cc5s4)cc3)C2=O)cc1
inactive: [1] 69.3% | [2] 84.7% | [3] 64.6% | [9] 94.2% | [4] 58.6% | [5] 72.2% | [6] 102% | [7] 93.6% | [8] 54.1%

COc1ccc2oc(=O)cc(Cn3cc(Cn4cnc5c4c(=O)n(C)c(=O)n5C)nn3)c2c1
inactive: [1] 103% | [10] 106% | [2] 94% | [4] 104% | [6] 97.8% | [7] 105% | [8] 94.1%

O=C(Nc1nc2c(s1)CCc1c-2c(Br)n(Cc2ccccc2)c1Br)c1ccccc1
inactive: [1] 63.2% | [2] 79.9% | [9] 57.2% | [4] 18.8% | [5] 62.3% | [6] 47.9% | [7] 61.8% | [8] 46.4%
active: [3] -3.77%

CN1C(=O)N(C)C2(c3ccccc3)OC(=S)NC12c1ccccc1 (stereo not given)
inactive: [1] 109% | [2] 99.6% | [3] 96.1% | [9] 92% | [4] 103% | [5] 97.4% | [6] 108% | [7] 108% | [8] 95.4%

Cn1c(/C=C(\C#N)c2ccccc2)nc2c(N3CCOCC3)nc(Cl)nc21
active: [1] -24.3% | [2] -50.1% | [3] -58.4% | [4] -61.7% | [5] -91.8% | [6] -20% | [7] 3.17% | [8] -37.8%

O=S1(=O)CCN(Cc2ccccc2)CC1
inactive: [1] 102% | [2] 96.2% | [3] 107% | [9] 101% | [4] 119% | [5] 105% | [6] 109% | [7] 106% | [8] 93.3%

COc1ccc(/C=C2\NC(=O)NC2=O)cc1O
inactive: [1] 101% | [2] 108% | [3] 98.8% | [9] 103% | [4] 107% | [5] 116% | [6] 109% | [7] 102% | [8] 100%

COc1ccc(/C=C/C(=O)c2ccc3cc(OC)c(OC)cc3c2)cc1OC
active: [1] 4.57%
inactive: [2] 29.6% | [3] 25.5% | [9] 63.3% | [4] 53.8% | [5] 15.5% | [6] 77.2% | [7] 11.5% | [8] 47.5%

Clc1ncccc1Nc1ccc2nnc(-c3ccncc3)n2n1
inactive: [1] 98.9% | [2] 104% | [3] 91.3% | [9] 104% | [4] 82.3% | [5] 102% | [6] 102% | [7] 98.7% | [8] 86.6%

N#C/C(=C\c1c(-c2ccccc2)[nH]c2ccccc12)S(=O)(=O)c1ccccc1
inactive: [2] 75.1% | [3] 83% | [9] 30.5% | [6] 15.9% | [8] 38.9%
active: [1] -43.1% | [5] -27.9% | [7] 7.91%

NCCOc1ncccc1/C=C1\c2ccccc2-c2ccc(F)cc21
inactive: [10] 14.9% | [2] 32.1% | [5] 36.7% | [6] 44.2% | [7] 29.9% | [8] 21.2%
active: [1] -14.6%

COc1ccc(-n2c(C(O)c3ccccc3)nn(CN3CCOCC3)c2=S)cc1 (stereo not given)
inactive: [1] 88.9% | [2] 101% | [3] 96.1% | [9] 101% | [4] 96.6% | [5] 124% | [6] 93.3% | [7] 107% | [8] 90.4%

O=C(Nc1ccc(I)cc1F)c1cc(F)ccc1O
active: [1] -33.8% | [9] -6.45% | [5] 6.68% | [6] -3.33% | [7] 4.19% | [8] -12.4%
inactive: [2] 23.6% | [3] 12.4% | [4] 12.7%

COC(=O)[C@@H]1CCCN1C(=O)[C@H]1CCCN1C(=O)[C@@H](Cc1c[nH]c2ccccc12)NC(=S)Nc1cc(C(F)(F)F)cc(C(F)(F)F)c1
inactive: [10] 61.3% | [2] 60.1% | [9] 69.6% | [4] 29.2% | [5] 47% | [6] 11.6% | [7] 67.1% | [8] 37.3%

c1ccc(-c2ccc(-c3nc4ccccc4[nH]3)cc2)cc1
inactive: [1] 51.2% | [2] 106% | [9] 89.3% | [5] 86.2% | [6] 94.5% | [7] 86.7% | [8] 86.6%

CCOC(=O)C(CC(=O)O)=C(C(=O)OCC)C(=O)OCC
inactive: [10] 99.9% | [2] 109% | [3] 90.2% | [9] 110% | [4] 111% | [5] 111% | [6] 107% | [7] 112% | [8] 100%

O=C(CN1C=NC2C(N3CCOCC3)=NC=NC21)c1cccc2ccccc12 (stereo not given)
inactive: [10] 97% | [2] 92% | [3] 97.1% | [4] 90.8% | [5] 101% | [6] 102% | [7] 104% | [8] 90.7%

O=C1N=c2ccccc2=C1c1sc(=Nc2ccccc2)n(Nc2ccccc2)c1O
inactive: [10] 105% | [2] 101% | [3] 43.5% | [4] 96.2% | [5] 110% | [6] 102% | [7] 108% | [8] 97.6%

CN1C(=O)N(C)C2(c3ccccc3)n3c(s/c(=C\c4ccccc4)c3=O)=NNC12c1ccccc1 (stereo not given)
inactive: [10] 96.8% | [2] 99.9% | [3] 100% | [4] 97.9% | [5] 103% | [6] 102% | [7] 88.3% | [8] 81.9%
